40 compounds from PubChem BioAssay (NCI) can be followed below.

This is part of a sample that, as a whole, favours compounds with a hit. Of some 79,000 tested, about 15% had one in any assay. Active and inactive are the calls of the source. Cut-off read from the data, not from the text of the source: active = growth inhibition above about 70%; inactive = the rest.

The first assay can be described thus: NCI Yeast Anticancer Drug Screen. Data for the mec2-1 strain (AID 157). Particulars: S. cerevisiae mec2-1 strain, at 5.0 µM (retest, dose inferred, filed as 0.5), active compounds read high. In a few lines: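 Vehicle-treated cultures served as reference for growth inhibition of compound-exposed mec2-1 yeast.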
Turning to `CC(C)N=C(NC(C)C)SCCCCCCSC(=NC(C)C)NC(C)C`, the growth inhibition is -1% (inactive).

Consider `CCCCCOC(=S)SSSC(=S)OCCCCC`, for which the growth inhibition was 44% (inactive).

Turning to `CCCCCCCCCCCCCCCC[N+](C)(C)CC(=O)O`, the growth inhibition was 7% (inactive).

Take `Cc1cc(C)c([O-])c(-[n+]2c(-c3ccccc3)cc(-c3ccccc3)cc2-c2ccccc2)c1`: the growth inhibition is 1% (inactive).

`CC(=O)NNc1ccc(Cl)cc1[N+](=O)[O-]`: the growth inhibition is -5% (inactive).

As for `O=C(NC(=Nc1ccccc1)SCCSC(=Nc1ccccc1)NC(=O)c1ccccc1)c1ccccc1`, the growth inhibition is 18% (inactive).

As to `CN(C)CCCNc1ccc(O)c2c1C(=O)c1ccccc1C2=O`, the growth inhibition is 95% (active).

For `COC(=O)C(=O)C(/C=N/C(=S)NCCc1ccc(OC)c(OC)c1)=C(/O)c1ccc([N+](=O)[O-])cc1`, the growth inhibition was -5% (inactive).

On to `CCCC(=O)OCC1CC2C=CC1C2` (stereo not given), for which the growth inhibition was 0% (inactive).

Turning to `CN(NC(=O)/C(=C/c1cc(Cl)cc(Cl)c1O)NC(=O)c1ccccc1)c1cnn(-c2ccccc2)c(=O)c1Cl`, the growth inhibition was 3% (inactive).

Consider `CC(C)N(C(=O)CC1(O)CCCCC1)C(C)C`, for which the growth inhibition was -5% (inactive).

In the case of `COC(=O)C1C(c2ccccc2)=N[C@@H](c2ccccc2)[C@H]1C(=O)OC` (stereo not given in full), the growth inhibition is 3% (inactive).

`O=C1C(=Cc2ccccc2O)N=C(c2ccccc2)N1n1c(-c2ccccc2)nc2ccccc2c1=O`: the growth inhibition was -3% (inactive).

Regarding `CCOc1ccc2c(c1)[n+]([O-])c(-c1ccc([N+](=O)[O-])cc1)c(N)[n+]2[O-]`, the growth inhibition is 41% (inactive).

As to `O=C(NCCCNCCCCNCCCNC(=O)c1cc(-c2ccccc2)nc2ccccc12)c1cc(-c2ccccc2)nc2ccccc12`, the growth inhibition is 25% (inactive).

As for `CC1=C(C(=O)Nc2cccc3ccccc23)C(c2cccc([N+](=O)[O-])c2)C(C(=O)Nc2cccc3ccccc23)=C(C)N1`, the growth inhibition is 22% (inactive).

Turning to `O=C1OC(c2ccc(O)cc2)Sc2ccccc21` (stereo not given), the growth inhibition is 38% (inactive).

`CC(C)(C)c1ccc(-c2nc3ccccc3c(=O)o2)cc1`: the growth inhibition was -1% (inactive).

As to `O=C(N/C(=C/c1ccc(Cl)cc1Cl)c1nc2ccccc2s1)c1ccccc1`, the growth inhibition is 13% (inactive).

With `O=C(O)C/C(=C\c1ccco1)C(=O)O`, the growth inhibition is -4% (inactive).

Take `CN(C)Cc1cc(N=Nc2ccc(Cl)c(Cl)c2)ccc1O`: the growth inhibition is -11% (inactive).

Take `CC(=O)OC1C(O)C(C)OC(OC(=O)C2CCC3C(C2)OC2(CC(OC(=O)/C=C/c4ccccc4)C(C)CO2)C32CO2)C1OC1OC(C)C(O)C(O)C1O` (stereo not given): the growth inhibition was 18% (inactive).

On to `O=C1c2ccccc2C(=O)c2c(/C=C\N3CCCCC3)ccnc21`, for which the growth inhibition was 27% (inactive).

For the compound `CCN(CC)c1ccc(NC(CC(O)c2ccccc2)c2ccccc2)cc1` (stereo not given), the growth inhibition is -3% (inactive).

`CCOC(=O)Nc1nc2ccc(SC#N)cc2s1`: the growth inhibition was 1% (inactive).

Turning to `CSC(SC)C(SC)SC`, the growth inhibition was 1% (inactive).

Take `N#CC(C(=O)C(=O)Nc1ccc(Cl)cc1)c1c(Cl)cccc1Cl` (stereo not given): the growth inhibition is 7% (inactive).

Turning to `CN(/N=C\c1cccc([N+](=O)[O-])c1)C(c1cccc([N+](=O)[O-])c1)N(C)/N=C/c1cccc([N+](=O)[O-])c1` (stereo not given), the growth inhibition is -1% (inactive).

As to `Oc1cc(Br)cc2cc(Br)cnc12`, the growth inhibition was 89% (active).

With `COc1ccccc1C(C)c1ccc2ccccc2c1C(=O)O` (stereo not given), the growth inhibition is 2% (inactive).

Take `Cc1ccnc2[nH]c3ccccc3c(=O)c12`: the growth inhibition was 38% (inactive).

For the compound `COc1cc(OC)c(/C=C\c2ccnc3ccccc23)c(OC)c1`, the growth inhibition is 32% (inactive).

As to `COC(=O)C1(COCc2ccccc2)CCCC2OC21` (stereo not given), the growth inhibition is 6% (inactive).

As to `O=[N+]([O-])/C(=C\c1cccs1)c1ccccc1`, the growth inhibition was 92% (active).

In the case of `Cc1cc(C(O)(c2cc(C)c(O)c(C(=O)O)c2)c2cc(C)c(O)c(C(=O)O)c2)cc(C(=O)O)c1O`, the growth inhibition is 2% (inactive).

As to `CC(C)C(C)(C(=O)O)C(C)C`, the growth inhibition was 3% (inactive).

Regarding `CN(Cc1cc(Cl)cc(Cl)c1)CC(C(=O)c1ccccc1)c1ccccc1` (stereo not given), the growth inhibition is 13% (inactive).

`O=c1[nH]c(Cc2ccccc2)nc2c1sc1nc3ccccc3n12`: the growth inhibition is 9% (inactive).

Take `CC(NNC(=S)N1CCCC1)c1cccnn1` (stereo not given): the growth inhibition is 91% (active).

On to `Cc1ccc2c(c1)C(O)(c1ccccc1)CCS2` (stereo not given), for which the growth inhibition is 58% (inactive).

Staying with this assay, now noted: S. cerevisiae mec2-1 strain, at 50.0 µM (retest, dose inferred, filed as 5.0), active compounds read high.
As to `CC(C)N=C(NC(C)C)SCCCCCCSC(=NC(C)C)NC(C)C`, the growth inhibition was 1% (inactive).

For `CCCCCOC(=S)SSSC(=S)OCCCCC`, the growth inhibition was 99% (active).

In the case of `CCCCCCCCCCCCCCCC[N+](C)(C)CC(=O)O`, the growth inhibition is 98% (active).

On to `Cc1cc(C)c([O-])c(-[n+]2c(-c3ccccc3)cc(-c3ccccc3)cc2-c2ccccc2)c1`, for which the growth inhibition is 1% (inactive).

`CC(=O)NNc1ccc(Cl)cc1[N+](=O)[O-]`: the growth inhibition is 26% (inactive).

Turning to `O=C(NC(=Nc1ccccc1)SCCSC(=Nc1ccccc1)NC(=O)c1ccccc1)c1ccccc1`, the growth inhibition is 18% (inactive).

In the case of `CN(C)CCCNc1ccc(O)c2c1C(=O)c1ccccc1C2=O`, the growth inhibition is 99% (active).

As for `COC(=O)C(=O)C(/C=N/C(=S)NCCc1ccc(OC)c(OC)c1)=C(/O)c1ccc([N+](=O)[O-])cc1`, the growth inhibition is -3% (inactive).

As for `CCCC(=O)OCC1CC2C=CC1C2` (stereo not given), the growth inhibition is 2% (inactive).

Consider `CN(NC(=O)/C(=C/c1cc(Cl)cc(Cl)c1O)NC(=O)c1ccccc1)c1cnn(-c2ccccc2)c(=O)c1Cl`, for which the growth inhibition is 36% (inactive).

In the case of `CC(C)N(C(=O)CC1(O)CCCCC1)C(C)C`, the growth inhibition is 1% (inactive).

For `COC(=O)C1C(c2ccccc2)=N[C@@H](c2ccccc2)[C@H]1C(=O)OC` (stereo not given in full), the growth inhibition was -2% (inactive).

As for `O=C1C(=Cc2ccccc2O)N=C(c2ccccc2)N1n1c(-c2ccccc2)nc2ccccc2c1=O`, the growth inhibition is 22% (inactive).

For `CCOc1ccc2c(c1)[n+]([O-])c(-c1ccc([N+](=O)[O-])cc1)c(N)[n+]2[O-]`, the growth inhibition is 90% (active).

As to `O=C(NCCCNCCCCNCCCNC(=O)c1cc(-c2ccccc2)nc2ccccc12)c1cc(-c2ccccc2)nc2ccccc12`, the growth inhibition is 99% (active).

With `CC1=C(C(=O)Nc2cccc3ccccc23)C(c2cccc([N+](=O)[O-])c2)C(C(=O)Nc2cccc3ccccc23)=C(C)N1`, the growth inhibition is 50% (inactive).

As for `O=C1OC(c2ccc(O)cc2)Sc2ccccc21` (stereo not given), the growth inhibition was 83% (active).

Regarding `CC(C)(C)c1ccc(-c2nc3ccccc3c(=O)o2)cc1`, the growth inhibition is 41% (inactive).

`O=C(N/C(=C/c1ccc(Cl)cc1Cl)c1nc2ccccc2s1)c1ccccc1`: the growth inhibition was 98% (active).

As for `O=C(O)C/C(=C\c1ccco1)C(=O)O`, the growth inhibition is -9% (inactive).

For `CN(C)Cc1cc(N=Nc2ccc(Cl)c(Cl)c2)ccc1O`, the growth inhibition is 31% (inactive).

In the case of `CC(=O)OC1C(O)C(C)OC(OC(=O)C2CCC3C(C2)OC2(CC(OC(=O)/C=C/c4ccccc4)C(C)CO2)C32CO2)C1OC1OC(C)C(O)C(O)C1O` (stereo not given), the growth inhibition was 98% (active).

Regarding `O=C1c2ccccc2C(=O)c2c(/C=C\N3CCCCC3)ccnc21`, the growth inhibition is 60% (inactive).

Regarding `CCN(CC)c1ccc(NC(CC(O)c2ccccc2)c2ccccc2)cc1` (stereo not given), the growth inhibition is -1% (inactive).

On to `CCOC(=O)Nc1nc2ccc(SC#N)cc2s1`, for which the growth inhibition was 81% (active).

As to `CSC(SC)C(SC)SC`, the growth inhibition is 99% (active).

With `N#CC(C(=O)C(=O)Nc1ccc(Cl)cc1)c1c(Cl)cccc1Cl` (stereo not given), the growth inhibition was 11% (inactive).

Turning to `CN(/N=C\c1cccc([N+](=O)[O-])c1)C(c1cccc([N+](=O)[O-])c1)N(C)/N=C/c1cccc([N+](=O)[O-])c1` (stereo not given), the growth inhibition is 45% (inactive).

Consider `Oc1cc(Br)cc2cc(Br)cnc12`, for which the growth inhibition was 98% (active).

As for `COc1ccccc1C(C)c1ccc2ccccc2c1C(=O)O` (stereo not given), the growth inhibition was 93% (active).

Take `Cc1ccnc2[nH]c3ccccc3c(=O)c12`: the growth inhibition is 98% (active).

Turning to `COc1cc(OC)c(/C=C\c2ccnc3ccccc23)c(OC)c1`, the growth inhibition is 93% (active).

As for `COC(=O)C1(COCc2ccccc2)CCCC2OC21` (stereo not given), the growth inhibition is -4% (inactive).

Consider `O=[N+]([O-])/C(=C\c1cccs1)c1ccccc1`, for which the growth inhibition was 99% (active).

For the compound `Cc1cc(C(O)(c2cc(C)c(O)c(C(=O)O)c2)c2cc(C)c(O)c(C(=O)O)c2)cc(C(=O)O)c1O`, the growth inhibition is -11% (inactive).

Regarding `CC(C)C(C)(C(=O)O)C(C)C`, the growth inhibition is 2% (inactive).

As to `CN(Cc1cc(Cl)cc(Cl)c1)CC(C(=O)c1ccccc1)c1ccccc1` (stereo not given), the growth inhibition was 90% (active).

Regarding `O=c1[nH]c(Cc2ccccc2)nc2c1sc1nc3ccccc3n12`, the growth inhibition is 56% (inactive).

With `CC(NNC(=S)N1CCCC1)c1cccnn1` (stereo not given), the growth inhibition was 99% (active).

Take `Cc1ccc2c(c1)C(O)(c1ccccc1)CCS2` (stereo not given): the growth inhibition is 97% (active).
